Inconclusive results are not listed. Values without a mark were called inactive. The source made the active and inactive calls. The call rests on the fitted dose curve; in most records, active means well fitted cell-killing curve with a large enough effect; inconclusive means small, poorly fitted or top-dose-only effect, or effect the other way; inactive means no such curve, though single readings can be large or run the other way.
Test: Quantitative highthroughput screen to assess conditional lethalithy of SEM cells grown in RPMI1640 with unreated serum (RPMI+s) (AID 1963883); further: nearly all actives have a fitted effect of over 35% in size;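 on viability: 100% = DMSO wells and 0% = empty wells without cells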
Settings: SEM B-ALL cells, CellTiter-Glo viability, 48 h; series mostly up to 45.8 µM; viability: at the top concentration
Procedure, shortened: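 Each medium arm—HPLM with 10% dialyzed FBS, or RPMI1640 with 5 mM glucose and 10% untreated or dialyzed FBS—was screened against an 11-point, 3-fold compound titration for 48 h at 37 °C, with CellTiter-Glo luminescence as endpoint.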
Potency means the concentration at half of the fitted maximal effect.

SMILES	Potency	viability [%]
NS(=O)(=O)OC[C@@H]1C[C@@H](n2ccc3c(N[C@H]4CCc5ccccc54)ncnc32)C[C@H]1O	1480 nM (active)	
CC(C)(C)OC(=O)N[C@H]1CCCCCC=C[C@@H]2C[C@@]2(C(=O)NS(=O)(=O)C2CC2)NC(=O)[C@@H]2C[C@@H](OC(=O)N3Cc4cccc(F)c4C3)CN2C1=O		84.5
Cc1c(Cn2c(C)nc3c(C(=O)O)cc(N4CCOCC4)cc32)cccc1C(F)(F)F		73
C=CC1=C(C(=O)O)N2C(=O)[C@@H](NC(=O)C(=NO)c3csc(N)n3)[C@H]2SC1		99.2
O=C1Nc2ccc(I)cc2C1=Cc1cc(Br)c(O)c(Br)c1	16600 nM (active)	
CC(=O)OCC(=O)[C@@]12N=C(C)O[C@H]1C[C@H]1[C@@H]3CCC4=CC(=O)C=C[C@]4(C)[C@@H]3[C@@H](O)C[C@@]12C	23500 nM (active)	
COC1=C2C[C@@H](C)C[C@H](OC)[C@@H](O)[C@@H](C)C=C(C)[C@H](OC(N)=O)[C@@H](OC)C=CC=C(C)C(=O)NC(=CC1=O)C2=O	8330 nM (active)	
Cc1cc(CS(=O)(=O)c2ccccc2)cc(OCc2ccc(CN3CCC[C@H]3CO)cc2)c1	332 nM (active)	
C=CCNC1=C2C[C@@H](C)C[C@H](OC)[C@@H](O)[C@@H](C)C=C(C)[C@H](OC(N)=O)[C@@H](OC)C=CC=C(C)C(=O)NC(=CC1=O)C2=O	332 nM (active)	
CNC(=O)[C@H](CC1=CN=C2C=CCC=C12)NC(=O)[C@@H](CC(=O)NO)CC(C)C		95
CC(=O)[C@]1(O)Cc2c(O)c3c(c(O)c2[C@@H](O[C@H]2C[C@H](N)[C@@H](O)[C@H](C)O2)C1)C(=O)c1ccccc1C3=O	833 nM (active)	
COc1ccc(C(C)=O)c(O)c1		104
Cn1cc(-c2ccc3nnc(C(F)(F)c4ccc5ncccc5c4)n3n2)cn1		71.6
Fc1ccc(C(c2ccc(F)cc2)N2CCN(CC=Cc3ccccc3)CC2)cc1		79.2
N#CC(=C(O)c1ccc(Cl)cc1Cl)c1nc2cc(Cl)ccc2c(=O)[nH]1		105
OC(CN1CCN(c2cccc(Cl)c2)CC1)C(c1ccccc1)c1ccccc1 (stereo unspecified)	148 nM (active)	
Cc1ccc(Nc2cc(-c3cccc(N4C(=O)c5ccccc5C4=O)c3)ncn2)cc1NS(C)(=O)=O		74.8
N#CC(=C1Nc2ccccc2S1)c1ccnc(OCc2ccc(CN3CCOCC3)cc2)n1		79.8
C[C@H]1[C@H](O)O[C@@H]2O[C@@]3(C)CC[C@@H]4[C@H](C)CC[C@@H]1[C@@]24OO3	4690 nM (active)	
COc1ccc(-c2cc(=O)c3c(O)cc(O[C@@H]4O[C@H](CO[C@@H]5O[C@@H](C)[C@H](O)[C@@H](O)[C@@H]5O)[C@@H](O)[C@H](O)[C@@H]4O)cc3o2)cc1O		94.6
Nc1nc(=O)n([C@H]2CSC(CO)O2)cc1F (stereo partly specified)		105

Reference: PubChem BioAssay (NCATS)
